Values without a mark were called inactive.
Test system: Vero E6 infected with SARS-CoV-2
Assay: inhibition of SARS-CoV-2 cytopathic effect; higher = more antiviral protection, active = above 15
Details: 48 h

SMILES | inhibition of SARS-CoV-2 cytopathic effect (1 nM) | inhibition of SARS-CoV-2 cytopathic effect (8.33 nM) | inhibition of SARS-CoV-2 cytopathic effect (100 nM) | inhibition of SARS-CoV-2 cytopathic effect (833.33 nM) | inhibition of SARS-CoV-2 cytopathic effect (10000 nM)
CC(C)=CCC/C(C)=C/CNCCNC1C2CC3CC(C2)CC1C3 (stereo not given) | 0.6% | 0.09% | 1.62% | 1.05% | 0.17%
C=C1C(=O)O[C@@H]2/C=C(\C)CC/C=C(\C)CC[C@@H]12 [costunolide] | -0.97% | -0.24% | -0.99% | 2.87% | 19.3% (active)
CC(C)Cc1ccc(C(C)C(=O)NO)cc1 (stereo not given) [ibuproxam] | 1.38% | 1.54% | 0.99% | 2.87% | 1.73%
CCCC(C)C1(CC)C(=O)NC(=O)NC1=O (stereo not given) [pentobarbital] | 2.05% | 2% | 1.92% | -1.44% | -1.04%
Cc1ccc(-c2nn(C(C)(C)CNC(=O)c3ncccc3C)c3ncnc(N)c23)cc1 [WEHI-345-analog] | 0.48% | 1.39% | -0.26% | 0.47% | -2.28%
CNC1CC(N)C(O)C(OC2OC(CO)C(O)C3OC4(OC(C(N)CO)C(O)C(O)C4O)OC23)C1O (stereo not given) [Hygromycin B] | -0.42% | -1.63% | -0.49% | -1.13% | 1.46%
C[C@@H]([C@H](O)c1ccc(O)cc1)N1CCC(Cc2ccccc2)CC1 (racemic) [ifenprodil] | 2.09% | -0.2% | 0.52% | 0.72% | -6.19%

Reference: the supplement of paper PMC13380429
